Measured potencies and affinities stand elsewhere.

In ChEMBL document CHEMBL4513146, “CO-ADD screening of Karazin Kharkiv National University (Ukraine) compounds” one finds Inhibition data, which are given here for 40 molecules.

The experiment relates to Klebsiella pneumoniae. The settings on record: Concentration 32 ug.mL-1;; ASSAY_TEST Inhibition of Bacterial Growth; detection method Absorption (OD600); MEDIA CAMHB; plate type 384well; NBS; CORNING #3640; time 18 hr.
Regarding `CSc1ccc(-c2noc(Cn3nc4ccc(-c5ccccc5)nn4c3=O)n2)cc1`, the Inhibition is -3.08%.
For `COc1ccc(C)cc1NC(=O)Cn1nc2ccc(SCc3ccc(Cl)cc3)nn2c1=O` the value was -0.56%; for `O=C(Cn1nc2nc(Nc3ccc(F)cc3)ccn2c1=O)NCC1CCCO1` (stereo not given), 12.02%.
For `O=C(Cn1nc2c(SCc3ccccc3)nccn2c1=O)NC1CCCCC1` the value was 7.95%; for `COc1ccc(NC(=O)Cn2nc3ccc(SCc4ccc(Cl)cc4)nn3c2=O)cc1`, 1.71%.
For `COc1cccc(-n2ccn3c(SCC(=O)Nc4cc(Cl)ccc4OC)nnc3c2=O)c1` the value was 5.24%; for `Cc1cccc(Cn2nc3c(=O)n(-c4cccc(Cl)c4C)ccn3c2=O)c1`, -2.16%; for `Cc1ccc(NC(=O)CSc2nc3ccccc3n3c(C(C)C)nnc23)cc1Cl`, 1.48%.
In the case of `Cc1ccc(-c2cc3c4nnc(SCC(=O)Nc5cccc(Br)c5)n4ccn3n2)cc1`, the Inhibition is reported as 4.45%.
Consider `Cc1cc(C)cc(N(Cc2c(F)cccc2Cl)S(=O)(=O)c2cccn3cnnc23)c1`, for which the Inhibition was 7.41%.
The figure for `O=c1n(Cc2nc(-c3ccc(F)cc3)no2)nc2ccc(-c3ccccc3)nn12` is 18.38%.
As to `CCc1ccc(NC(=O)Cn2nc3ccc(SC(C)(C)C)nn3c2=O)cc1`, the Inhibition turned out to be 14.6%.
The figure for `Cc1cccc(CN(c2ccc(F)cc2)S(=O)(=O)c2ccc3nnc(C)n3c2)c1` is 6.15%; for `CCCCc1ccc(NC(=O)Cn2nc3c(N4CC(C)CC(C)C4)nccn3c2=O)cc1` (stereo not given) it is 3.89%; for `Cc1cc(C)cc(NC(=O)Cn2nc3c(N4CCCC4)nccn3c2=O)c1` it is 18.22%.
The figure for `Cc1ccc(Cn2nc3c(=O)n(-c4ccc(C)c(C)c4)ccn3c2=O)cc1` is 14.01%; for `Cc1cc(C)c(NC(=O)Cn2nc3ccc(SC4CCCCC4)nn3c2=O)c(C)c1` it is 7.83%; for `Cc1cccc(NC(=O)Cn2nc3c(SCc4ccc(Cl)cc4)nccn3c2=O)c1C` it is 15.65%.
Consider `CCc1nnc2c(S(=O)(=O)N(Cc3cccc(F)c3)c3cccc(C)c3)cccn12`, for which the Inhibition was determined as 4.33%.
Turning to `COc1cc(NC(=O)Cn2nc3c(N4CCCC(C)C4)nccn3c2=O)cc(OC)c1` (stereo not given), the Inhibition came to 5.76%.
For `CCc1ccccc1NC(=O)Cn1nc2n(CCC(C)C)c(=O)c3sccc3n2c1=O` the value was 0.67%; for `Cc1ccc(Oc2nccn3c(=O)n(CC(=O)Nc4ccc(Br)cc4)nc23)cc1`, 6.74%.
As for `O=c1n(Cc2c(F)cccc2Cl)nc2ccc(-c3ccccc3)nn12`, the Inhibition is listed as -0.01%.
For `COc1cccc(CN(c2ccc(F)cc2)S(=O)(=O)c2cccn3cnnc23)c1` the value was -0.69%; for `COc1cccc(NC(=O)Cn2c(=O)c3nnc(C(C)C)n3c3ccccc32)c1`, 16.14%.
For `O=C(Cn1nc2c3cc(-c4ccc(Cl)cc4)nn3ccn2c1=O)NC1CCCC1`, the Inhibition is 4.67%.
Consider `Cc1cc(C)c(NC(=O)Cn2nc3c4cc(-c5ccc(F)cc5)nn4ccn3c2=O)c(C)c1`, for which the Inhibition is given as 17.22%.
For the molecule `O=C(NCc1ccccc1)c1ccc2nn(CC(=O)N3CCN(c4ccc(F)cc4)CC3)c(=O)n2c1`, the Inhibition is -0.37%.
For `CC(C)c1ccc(NC(=O)Cn2nc3c(N4CCCCC4)nccn3c2=O)cc1` the value was 10.38%.
As to `O=C(Cn1nc2c3cc(-c4ccc(Cl)cc4)nn3ccn2c1=O)N1CCN(c2ccccc2)CC1`, the Inhibition is 10.64%.
On to `CCc1cccc(NC(=O)CSc2nnc3c(=O)n(-c4cccc(OC)c4)ccn23)c1`, for which the Inhibition came out at 7.34%.
In the case of `CSc1cccc(NC(=O)Cn2nc3c(Oc4cc(C)cc(C)c4)nccn3c2=O)c1`, the Inhibition was found to be 7.88%.
Turning to `O=C(Cn1nc2c(SC3CCCCC3)nccn2c1=O)Nc1cccc(Cl)c1`, the Inhibition is given as -2.02%.
As to `O=C(Cn1nc2c(Sc3cccc(F)c3)nccn2c1=O)Nc1cccc(Br)c1`, the Inhibition is given as 7.1%.
In the case of `Cc1ccc(Cn2c(=O)c3ccc(C(=O)NC4CCCC4)cc3n3c(=O)n(CC#N)nc23)cc1`, the Inhibition is 8.48%.
For `Cc1ccc(-c2cc3c4nn(CC(=O)Nc5ccc(C)c(Cl)c5)c(=O)n4ccn3n2)cc1C` the value was 10.5%; for `Cc1nnc2c(S(=O)(=O)N(Cc3ccc(F)cc3)c3ccc(Cl)cc3)cccn12`, 5.76%.
Regarding `Cc1cccc(CN(c2cccc(Cl)c2)S(=O)(=O)c2cccn3c(C)nnc23)c1`, the Inhibition is reported as -0.09%.
The figure for `CCc1nnc2c(S(=O)(=O)N(Cc3cccc(Cl)c3)c3ccccc3)cccn12` is -7.54%; for `Cc1ccc(-n2ccn3c(=O)n(Cc4ccc(Cl)cc4)nc3c2=O)cc1C` it is 1.49%.

A word on the Inhibition: it is the relative decrease from the control value, in per cent.
